Assay results reported in PubChem BioAssay (Tox21).
Results filed as inconclusive are left out. Values without a mark were called inactive. Calls follow the shape of the dose curve; as a rule, active = well fitted activation curve with a large enough effect in the repeat runs; inconclusive = weak or mixed curves; inactive = flat fitted curve, though single readings scatter.

Assay: A CellTox Green Cytotoxicity Assay to monitor cytotoxicity in HEK293 cells - 8 hour (AID 1224884); also: nearly all actives have a fitted effect of over 35% in size
Settings: CellTox Green fluorescence; series mostly up to 76.8 µM; cytotoxicity increase: at the top concentration
How it was run: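 Cells (HEK293, 600/well) and dye reagent are dispensed together. After 5 h at 37 C, 23 nL compound is pinned in. Plates stay at 37 C for 40 h with fluorescence read at 0h, 8h, 16h, 24h, 32h and 40h.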
% is scaled to controls: 0 for no effect and ±100 for the full control effect.

SMILES | cytotoxicity increase
NCC1(Cc2noc(=O)[nH]2)CCCCC1 | -7.49%
O=Cc1cc2ccccc2o1 | 1.14%
C[C@]12CCC(=O)C=C1CC[C@H]1[C@@H]3CC[C@](O)(C(=O)CO)[C@@]3(C)C[C@H](O)[C@@]12F | 3.7% [at 35.3 µM]
COC(=O)c1ccccc1C(=O)O | -11.9%
OC[C@H]1O[C@@H](O[C@@H]2[C@@H](CO)O[C@](O)(CO)[C@H]2O)[C@H](O)[C@@H](O)[C@H]1O | -3.05% [at 35.3 µM]
CCOc1cccc(N)c1 | -6.76%
COC(=O)c1cccc(Cl)c1 | -3.21%
CN(C)C(C)(C)CO | -0.793%
CCCCSCCCC | 3.75%
CCN1CCCC1CN (centres undefined) | -7.91% [at 35.3 µM]
Cc1c(NC(=O)c2cccnc2)c(=O)n(-c2ccccc2)n1C | 6.14% [at 35.3 µM]
Cc1cc(-c2ccccc2)nnc1NCCN1CCOCC1 | 9.43% [at 35.3 µM]
CCOC(CN1CCN(CC(C)C(=O)c2ccccc2)CC1)c1ccccc1 (centres undefined) | -4.22% [at 15.8 µM]
CCn1cc(C(=O)O)c(=O)c2cnc(N3CCCC3)nc21 | 0.169% [at 6.97 µM]
COP(=O)(O)OP(=O)(O)OC | -15.2%
COCCc1ccccn1 | -7.37% [at 35.3 µM]
CCCC(=O)OC/C=C(\C)CCC=C(C)C | 29.8%
CCC(=O)CC | -6.17%
Cc1c(N)cccc1Cl | -9.57%
CN(C)CCCCl | -7.76%
O=C(Cn1ccnc1[N+](=O)[O-])NCc1ccccc1 | 3.85% [at 35.3 µM]
CC(C)C[C@@H]1[C@H](c2ccccc2)OC(=O)N1CCCN1CCCCCC1 | 1.04% [at 35.3 µM]
Cc1cc(C)c(C(=O)O)c(C)c1 | -0.118%
CC1(C)O[C@H]2CC(=O)OC[C@]23[C@H]2CC[C@@]4(C)[C@H](c5ccoc5)OC(=O)[C@H]5O[C@]54[C@]2(C)C(=O)C[C@@H]13 | 0.72% [at 35.3 µM]
